The source of these data is PubChem BioAssay (NCI).

This is part of a sample that, as a whole, favours compounds with a hit. Of some 83,000 tested, about 20% had one in any assay.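 Assay: single dose, 48 h. Readout: percent growth (0 = no net growth; negative = cell death). Active: <10.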 Unmarked numbers belong to inactive results. Calls of active or inactive are those of the source.

Among the test systems are SK-MEL-2 melanoma; EKVX NSCLC; SN12C renal; UO-31 renal; TK-10 renal; ACHN renal; CAKI-1 renal; A498 renal; CCRF-CEM leukemia; MOLT-4 leukemia.
Assay in all cases: NCI-60 one-dose screen, 48 h (100 = growth as untreated, 0 = no growth, -100 = all killed)
Common to all, as to details: 10 µM unless noted

With `CC(=O)OCC1OC(OC2C(COC(C)=O)OC(n3cc(COc4ccc5ccc(=O)oc5c4)nn3)C(OC(C)=O)C2OC(C)=O)C(OC(C)=O)C(OC(C)=O)C1OC(C)=O` (stereo not given), the growth with SK-MEL-2 melanoma was 113%; in the assay with EKVX NSCLC, 107%; with SN12C renal, 98.3%; in the assay on UO-31 renal, 74.7%; with TK-10 renal, 108%; with ACHN renal it was 102%. For the same compound, the growth in the assay with CAKI-1 renal was 88.1%; with A498 renal, 116%; with CCRF-CEM leukemia it was 100%; in the assay with MOLT-4 leukemia, 97%.
Consider `COc1ccc2[nH]cc(-c3nnc(N)nc3-c3c[nH]c4ncc(Br)cc34)c2c1`, for which the growth is 104% in the assay with SK-MEL-2 melanoma; 82.6% in the assay with EKVX NSCLC; 77.1% in the assay on SN12C renal; 65.9% in the assay on UO-31 renal; 101% with TK-10 renal; 59% in the assay on ACHN renal. Besides, the growth in the assay with CAKI-1 renal is 70%; in the assay on A498 renal it was 87.7%; with CCRF-CEM leukemia, 88.9%; in the assay with MOLT-4 leukemia, 70.8%.
With `COc1cccc(COc2ccc(NC(=O)Nc3ccc(Cl)c(C(F)(F)F)c3)cc2)c1`, the growth in the assay with SK-MEL-2 melanoma is 51.5%; in the assay with EKVX NSCLC, 35.2%; with SN12C renal, 33%; in the assay with UO-31 renal, 7.91% (active); in the assay with TK-10 renal, 45.1%; with ACHN renal, 11.2%. Besides, the growth in the assay with CAKI-1 renal is 24.2%; in the assay on A498 renal it was 35.3%; with CCRF-CEM leukemia, 34.1%; in the assay on MOLT-4 leukemia it was 28.1%.
Turning to `COc1c(F)ccc(C(=O)Nc2ccc3nc(NC(=O)C4CCCN(S(=O)(=O)c5ccc(Br)c(F)c5)C4)sc3c2)c1F` (stereo not given), the growth in the assay on SK-MEL-2 melanoma was 88.6%; in the assay with EKVX NSCLC, 88.5%; with SN12C renal, 87.7%; in the assay with UO-31 renal, 72.1%; with TK-10 renal, 122%; in the assay on ACHN renal it was 81.5%. Besides, the growth in the assay with CAKI-1 renal was 72.7%; with A498 renal, 112%; in the assay on CCRF-CEM leukemia, 87.4%; in the assay on MOLT-4 leukemia, 42.5%.
Turning to `CC(C)(C)OC(=O)/C=C/c1cccc2c1C(=O)NC(C)(c1cc3cc(Cl)ccc3oc1=O)N2` (stereo not given), the growth with SK-MEL-2 melanoma was 43.6%; in the assay with EKVX NSCLC it was 36.2%; in the assay with SN12C renal, 50%; in the assay with UO-31 renal it was 20.8%; in the assay on TK-10 renal it was 66.2%; in the assay with ACHN renal it was 19.6%. Further, the growth was 42.4% with CAKI-1 renal, 102% with A498 renal, 24.2% in the assay with CCRF-CEM leukemia and -14.6% (active) with MOLT-4 leukemia.
Regarding `COc1ccc2[nH]c(=O)c(CSc3nccc(-c4ccc(OC)c(OC)c4)n3)cc2c1`, the growth in the assay with SK-MEL-2 melanoma was 44.2%; in the assay with EKVX NSCLC, 15.7%; in the assay on SN12C renal it was 33.6%; with UO-31 renal, 16.1%; with TK-10 renal it was 26.4%; in the assay on ACHN renal, 24.4%. Besides, the growth in the assay on CAKI-1 renal is -10.2% (active); in the assay on A498 renal, 47.8%; in the assay on CCRF-CEM leukemia it was 31.3%; with MOLT-4 leukemia it was 7.07% (active).
Turning to `CCOC(=O)C1=C(N)N(c2ccccc2)C2=C(C(=O)CC(C)(C)C2)C1c1cccc(Cl)c1Cl` (stereo not given), the growth is 86.5% in the assay with SK-MEL-2 melanoma; 57.5% with EKVX NSCLC; 63% in the assay with SN12C renal; 75.5% with UO-31 renal; 95.2% with TK-10 renal; 57.9% in the assay on ACHN renal. Besides, the growth in the assay with CAKI-1 renal is 47.4%; in the assay on A498 renal it was 128%; with CCRF-CEM leukemia it was 54.8%; in the assay on MOLT-4 leukemia it was 39.5%.
With `CSc1ccccc1NC(=O)c1ccc2nnn(/C(C#N)=C/c3ccccn3)c2c1`, the growth was -86.4% (active) in the assay on SK-MEL-2 melanoma; -95.6% (active) in the assay on EKVX NSCLC; -99% (active) with SN12C renal; -100% (active) in the assay with UO-31 renal; -98.6% (active) in the assay on TK-10 renal; -100% (active) in the assay with ACHN renal. Besides, the growth in the assay with CAKI-1 renal was -88.2% (active); with A498 renal, 82.9%; in the assay on CCRF-CEM leukemia, -27.5% (active); in the assay on MOLT-4 leukemia, -27.9% (active).
`CN(C)c1nc(NCCNS(=O)(=O)c2ccc(C3=Nc4c(N)nc(N)nc4NC(c4ccc(Cl)cc4)C3)cc2)nc(Nc2ccc(F)cc2)n1` (stereo not given): the growth was -2.74% (active) with SK-MEL-2 melanoma; 43.3% in the assay on EKVX NSCLC; 47.1% in the assay with SN12C renal; 81.1% with UO-31 renal; 79.6% in the assay with TK-10 renal; 73.8% with ACHN renal. In addition, the growth is 72.4% in the assay on CAKI-1 renal, 76.5% in the assay with A498 renal, 14% in the assay with CCRF-CEM leukemia and 7.27% (active) in the assay with MOLT-4 leukemia.
As to `COc1cc(CNC(=O)/C=C/c2ccc3c(c2)OCO3)ccc1OCc1cn(-c2ccc([N+](=O)[O-])cc2)nn1`, the growth is 118% in the assay on SK-MEL-2 melanoma; 71.5% with EKVX NSCLC; 82.6% in the assay on SN12C renal; 78.2% in the assay with UO-31 renal; 106% in the assay with TK-10 renal; 90.5% in the assay with ACHN renal. The growth in the assay on CAKI-1 renal is 64.3%; with A498 renal, 113%; in the assay with CCRF-CEM leukemia, 99.5%; with MOLT-4 leukemia, 72.4%.
As to `CNS(=O)(=O)c1ccc(Nc2ccc(C(F)(F)F)cc2)c(-c2cn(C)cn2)c1`, the growth in the assay on SK-MEL-2 melanoma is 63.8%; with EKVX NSCLC, 49%; in the assay with SN12C renal it was 41.9%; in the assay with UO-31 renal, 9.13% (active); in the assay with TK-10 renal, 46.6%; in the assay on ACHN renal, 48.9%. Further, the growth is 60.8% with CAKI-1 renal, 50.7% with A498 renal, 51.2% in the assay with CCRF-CEM leukemia and 37.1% in the assay on MOLT-4 leukemia.
In the case of `CC(=O)c1cc(C(=O)c2ccccc2)n2c1ccc1ccccc12`, the growth was 117% in the assay with SK-MEL-2 melanoma; 98.5% with EKVX NSCLC; 90.6% with SN12C renal; 55.5% in the assay on UO-31 renal; 142% with TK-10 renal; 91.7% in the assay with ACHN renal. For the same compound, the growth with CAKI-1 renal is 79.6%; in the assay on A498 renal, 129%; in the assay with CCRF-CEM leukemia, 108%; with MOLT-4 leukemia, 87.6%.
